# Results taken from PubChem BioAssay (Tox21).
# Several values for one entry are separate records, joined by “and”; a condition that tells them apart may be missing. Identical values can stand only once. More than one record can exist for a structure, and the calls need not agree. Activity calls are given as the source filed them. A call without a number means that no potency is given here. Unless noted, calls come from the whole dose curve; as a rule, active = well fitted curve in the direction sought with a large enough effect in the repeat runs; inconclusive = weak or mixed curves; inactive = no such curve, though single readings can be large; an effect the other way counts as inactive or inconclusive.
# Key:
# [1] = qHTS assay to identify small molecule antagonists of the thyroid receptor (TR) signaling pathway - cell viability counter screen (AID 743064); note: nearly all actives have a fitted effect of over 50% in size; note: potency is the fitted concentration of half-maximal effect
# Outline: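 Viability of T3-stimulated (1 nM final) GH3.TRE-Luc cells is measured by CellTiter-Fluor fluorescence after 23.5 h compound exposure at 37 °C plus 30 min reagent incubation.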
# [2] = qHTS assay to identify small molecule antagonists of the thyroid receptor (TR) signaling pathway (AID 743065); note: nearly all actives have a fitted effect of over 55% in size; note: potency is the fitted concentration of half-maximal effect
# Outline: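 GH3.TRE-Luc rat pituitary cells (two TREs driving luciferase) were dosed with compound, then stimulated with 1 nM T3 (final) for 23.5 h at 37 C. ONE-Glo luminescence was the read-out, with CellTiter-Fluor fluorescence as the cytotoxicity counter-screen.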
# [3] = test system: thyroid hormone receptor (rat, GH3 cells); assay: qHTS assay to identify small molecule agonists of the thyroid receptor (TR) signaling pathway (AID 743066; calls by dose curve)
# [4] = molecular target: Estrogen receptor (Homo sapiens) (UniProt P03372); assay: qHTS assay to identify small molecule antagonists of the estrogen receptor alpha (ER-alpha) signaling pathway (AID 743069; active = well fitted curve in the direction sought with a large enough effect in the signal ratio in the repeat runs, not every such curve was filed as active; inconclusive = weak or mixed curves, or effect the other way; inactive = no such curve, though single readings can be large or run the other way; the % refers to the signal ratio)
# Chain of Estrogen receptor (Homo sapiens) (P03372 whole entry, looked up): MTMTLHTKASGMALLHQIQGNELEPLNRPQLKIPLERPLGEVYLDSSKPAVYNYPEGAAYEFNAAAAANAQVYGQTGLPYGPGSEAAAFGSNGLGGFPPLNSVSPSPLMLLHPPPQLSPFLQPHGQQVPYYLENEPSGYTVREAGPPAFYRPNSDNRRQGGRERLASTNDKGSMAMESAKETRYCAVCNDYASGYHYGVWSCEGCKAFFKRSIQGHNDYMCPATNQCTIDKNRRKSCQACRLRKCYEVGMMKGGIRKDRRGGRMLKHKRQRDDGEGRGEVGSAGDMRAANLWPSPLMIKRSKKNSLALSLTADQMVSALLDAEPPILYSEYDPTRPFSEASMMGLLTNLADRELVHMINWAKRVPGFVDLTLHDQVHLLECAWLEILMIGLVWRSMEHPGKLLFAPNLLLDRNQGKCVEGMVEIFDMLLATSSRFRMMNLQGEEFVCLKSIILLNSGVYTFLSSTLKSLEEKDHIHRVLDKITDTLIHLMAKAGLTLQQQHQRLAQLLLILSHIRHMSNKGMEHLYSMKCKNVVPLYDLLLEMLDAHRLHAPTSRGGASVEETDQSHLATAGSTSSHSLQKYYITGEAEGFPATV
# Outline: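 Beta-lactamase FRET fluorescence is read after 2 hr at room temperature with LiveBLAzer B/G substrate. Before that, ER-alpha-bla HEK293 cells sit 4 hr after plating, then receive compound plus 17beta-estradiol and incubate 18 hr at 37C.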
# [5] = qHTS assay to identify small molecule antagonists of the estrogen receptor alpha (ER-alpha) signaling pathway - cell viability counter screen (AID 743074; calls by dose curve;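 note: HEK293 cells carrying ER-alpha-UAS-bla reporter stimulated with 17beta-estradiol; nearly all actives have a fitted effect of over 45% in size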)
# [6] = molecular target: Estrogen receptor (Homo sapiens) (UniProt P03372); assay: qHTS assay to identify small molecule agonists of the estrogen receptor alpha (ER-alpha) signaling pathway (AID 743075; calls by dose curve;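 note: HEK293 GripTite cells with ER-alpha and UAS-driven beta-lactamase reporter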; note: potency is the fitted concentration of half-maximal effect)
# [7] = molecular target: Estrogen receptor (Homo sapiens) (UniProt P03372); assay: qHTS assay to identify small molecule agonists of the estrogen receptor alpha (ER-alpha) signaling pathway using the BG1 cell line (AID 743079); details: BG1Luc4E2 cells, ERE-luciferase agonist, 22 h; note: nearly all actives have a fitted effect of over 20% in size; note: potency is the fitted concentration of half-maximal effect
# [8] = qHTS assay to identify small molecule antagonists of the estrogen receptor alpha (ER-alpha) signaling pathway using the BG1 cell line (AID 743080; calls by dose curve;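 note: BG1 cells stimulated with 17beta-estradiol alongside compound; nearly all actives have a fitted effect of over 25% in size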; note: potency is the fitted concentration of half-maximal effect)
# Outline: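 Endogenous full-length ER-alpha in BG1-Luc-4E2 cells drives a stably integrated 4×ERE luciferase gene; compounds were tested against 17beta-estradiol over 21.5 h, with luminescence and multiplexed viability fluorescence recorded.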
# [9] = qHTS assay to identify small molecule antagonists of the estrogen receptor alpha (ER-alpha) signaling pathway using the BG1 cell line - cell viability counter screen (AID 743081);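 note: compound given together with 17beta-estradiol as the ER stimulus; nearly all actives have a fitted effect of over 45% in size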
# Aromatase (Homo sapiens) = Aromatase (Homo sapiens) (UniProt P11511); assay: qHTS assay to identify aromatase inhibitors (AID 743083); note: nearly all actives have a fitted effect of over 55% in size; note: potency is the fitted concentration of half-maximal effect
# Chain of Aromatase (Homo sapiens) (P11511 whole entry, looked up): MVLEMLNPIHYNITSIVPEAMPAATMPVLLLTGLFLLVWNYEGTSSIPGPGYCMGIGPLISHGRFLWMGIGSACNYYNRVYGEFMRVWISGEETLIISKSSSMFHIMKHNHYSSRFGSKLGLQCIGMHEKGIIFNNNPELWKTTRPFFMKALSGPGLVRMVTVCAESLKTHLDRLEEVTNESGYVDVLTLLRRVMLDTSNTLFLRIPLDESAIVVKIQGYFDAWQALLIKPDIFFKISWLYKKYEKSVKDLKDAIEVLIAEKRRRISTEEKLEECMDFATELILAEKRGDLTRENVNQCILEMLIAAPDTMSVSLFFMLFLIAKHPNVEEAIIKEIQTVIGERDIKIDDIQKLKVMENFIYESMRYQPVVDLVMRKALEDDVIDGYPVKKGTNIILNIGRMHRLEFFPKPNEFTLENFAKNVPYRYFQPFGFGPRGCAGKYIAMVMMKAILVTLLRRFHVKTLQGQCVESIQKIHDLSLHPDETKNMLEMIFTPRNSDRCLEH
SMILES,Potency [1],Potency [2],Potency [3],Potency [4],Potency [5],Potency [6],activation ([7]; at 70.3 µM (top of the series)),Potency [8],Potency [9],Potency (Aromatase (Homo sapiens)),Potency [7],activation ([7]; at 260 µM (top of the series))
O=CCCl,inactive,inactive,inactive,inactive,inactive,inactive,14.1% (inactive),inactive,inactive,inactive,–,–
C=CC1(C)OC(=O)N(c2cc(Cl)cc(Cl)c2)C1=O (stereo not drawn),inactive,inactive,inactive,inactive,inactive,inactive,-20.8% (inactive) and -18.1% (inactive),inactive,inactive,inactive,–,–
CC1NCCOC1c1ccccc1 (stereo not drawn),inactive,inactive,inactive,inactive,inactive,inactive,12.2% (inactive),inactive,inactive,inactive,–,–
NCCOS(=O)(=O)O,inactive,inactive,inactive,inactive,inactive,inactive,-1.11% (inactive),inactive,inactive,inactive,–,–
O=C1CCCCC1Cl (stereo not drawn),inactive,inactive,inactive,–,–,–,–,–,inactive,inactive,–,–
CC(C)c1ccc(O)cc1,inactive,inactive,inactive,–,inactive,–,–,–,inactive,inactive,–,–
CCCOc1nn(C(=O)NS(=O)(=O)c2ccccc2C(=O)OC)c(=O)n1C,inactive,inactive,inactive,–,–,–,–,–,inactive,inactive,–,–
CCC1(c2cccc(O)c2)CCCCN(C)C1 (stereo not drawn),inactive,inactive,inactive,–,inactive,–,–,–,–,inactive,–,–
CC(C)C(C)(N)C#N (stereo not drawn),inactive,inactive,inactive,–,–,–,–,–,inactive,inactive,–,–
CCOC(=O)N(C)N=O,inactive,inactive,inactive,–,inactive,–,–,–,inactive,inactive,–,–
CCOC(=O)C(SP(=S)(OC)OC)c1ccccc1 (stereo not drawn),inactive,inactive,inactive,–,inactive,–,–,–,inactive,inactive,–,–
COC(=O)c1ccc(CBr)cc1,inactive,inactive,inactive,inactive,–,inactive,–,–,inactive,inactive,6.94 µM (active),–
CC1=C2[C@H]3OC(=O)[C@@H](C)[C@@H]3CC[C@@]2(C)C=CC1=O,inactive,inactive,inactive,–,inactive,–,–,–,inactive,inactive,–,–
O=C(O)CBr,inactive,inactive,inactive,–,inactive,–,–,–,inactive,inactive,–,–
ClCCCCl,inactive,inactive,inactive,–,inactive,–,–,–,inactive,inactive,–,–
CNC(=O)Oc1cc(C)c(N(C)C)c(C)c1,inactive,inactive,inactive,–,inactive,–,–,–,inactive,inactive,–,–
N#CC(Br)(Br)C(N)=O,inactive,inactive,–,–,inactive,–,–,–,inactive,–,–,–
CC(C)[C@]12CC(=O)[C@H](C)[C@H]1C2,inactive,inactive,inactive,–,inactive,–,–,–,inactive,inactive,–,–
CC[C@@H](CO)NC(=O)[C@@H]1C=C2c3cccc4[nH]cc(c34)C[C@H]2N(C)C1,inactive,inactive,inactive,–,inactive,inactive,2.56% (inactive),inactive,inactive,inactive,–,–
Cl/C=C/CCl,inactive,inactive,inactive,–,inactive,–,–,–,inactive,inactive,–,–
CCC(=O)c1ccc(Cl)cc1,inactive,inactive,inactive,–,inactive,–,–,–,inactive,inactive,–,–
Oc1ccc(Cc2ccc(O)cc2)cc1,inactive,inactive,–,inactive,inactive,15.6 µM [inconclusive] (active),–,inactive,inactive,inactive,2.45 µM (active),–
O=C1C2CC=CCC2C(=O)N1SC(Cl)(Cl)Cl (stereo not drawn),6.68 µM (active) and 2.39 µM (active),2.98 µM (active) and 68.3 µM (active) and 1.69 µM (active),inactive,inactive,–,inactive and 48.2 µM [activator] (active),–,26.6 µM (active),inactive,13.3 µM (active) and inactive and 3.01 µM (active),–,–

SMILES,Potency [1],Potency [2],Potency [3],Potency [4],Potency [5],Potency [6],activation ([7]; at 70.3 µM (top of the series)),Potency [8],Potency [9],Potency (Aromatase (Homo sapiens)),Potency [7],activation ([7]; at 260 µM (top of the series))
CCCOC(=O)Cc1ccc(OCC(=O)N(CC)CC)c(OC)c1,inactive,inactive,inactive,–,inactive,–,–,–,–,inactive,–,–
[P]#[In],inactive,inactive,inactive,–,inactive,–,–,–,inactive,inactive,–,–
NCC1(CC(=O)O)CCCCC1,inactive,inactive,inactive,–,inactive,–,–,–,inactive,inactive,–,–
O=C(O)C(Cl)Br (stereo not drawn),inactive,inactive,inactive,–,inactive,–,–,–,inactive,inactive,–,–
C/C=C/CC#N,inactive,inactive,inactive,inactive,–,inactive,–,inactive,inactive,inactive,–,–
C=CCc1cc(OC)c2c(c1)OCO2,inactive,inactive,inactive,–,–,–,–,–,inactive,inactive,–,–
C=CC(=O)OCCN(C)C,inactive,inactive,inactive,–,inactive,–,–,–,inactive,inactive,–,–
CN1COCN(Cc2cnc(Cl)s2)/C1=N\[N+](=O)[O-],inactive,inactive,inactive,–,–,–,–,–,inactive,inactive,–,–
CC(=NC#N)N(C)Cc1ccc(Cl)nc1,inactive,inactive,inactive,–,inactive,–,–,–,inactive,inactive,–,–
CON(C)C(=O)Nc1ccc(Br)cc1,inactive,inactive,inactive,–,inactive,–,–,–,inactive,inactive,–,–
CC(=O)OCC1=C(C(=O)O)N2C(=O)[C@@H](N)[C@H]2SC1,inactive,inactive,inactive,–,inactive,–,–,–,inactive,inactive,–,–
CCOC(=O)COc1ccc(Cl)cc1Cl,inactive,inactive,inactive,–,inactive,–,–,–,inactive,–,–,–
Cc1ccc(S(=O)(=O)N[C@@H](CCCCN)C(=O)CCl)cc1,16.8 µM (active),13.3 µM (active),–,inactive,inactive,–,–,–,–,inactive,–,–
COC(=O)[C@@H](N)CCCN/C(N)=N/[N+](=O)[O-],inactive,inactive,inactive,–,inactive,–,–,–,inactive,inactive,–,–
O=[N+]([O-])c1cccc(CCl)c1,inactive,inactive,inactive,–,inactive,–,–,–,inactive,–,–,–
N#CN,inactive,–,inactive,inactive,inactive,inactive,-14.8% (inactive),inactive,inactive,inactive,–,-1.65% (inactive)
CC(C)NCC(O)c1ccc([N+](=O)[O-])cc1 (stereo not drawn),inactive,inactive,inactive,–,inactive,–,–,–,inactive,inactive,–,–
CCCCS(=O)(=O)Cl,inactive,inactive,inactive,–,inactive,–,–,–,inactive,inactive,–,–
CCCCCCC1CCOC1=O (stereo not drawn),inactive,inactive,inactive,–,inactive,–,–,–,inactive,inactive,–,–
CCCC(C)(COC(N)=O)COC(N)=O,inactive,inactive,inactive,–,inactive,–,–,–,inactive,inactive,–,–
O=c1[nH]c2ccccc2o1,inactive,inactive,inactive,–,inactive,–,–,–,inactive,inactive,–,–
Cc1ccc(Cl)c(O)c1,inactive,–,inactive,inactive,inactive,inactive,9.43% (inactive),inactive,inactive,inactive,–,–
